Assay outcomes deposited in PubChem BioAssay by National Center for Advancing Translational Sciences (NCATS).
IL-1B inflam inh: blocks inflammasome-driven IL-1 beta release; THP-1 LPS/ATP IL-1B secretion, AlphaLISA, 16 h; active compounds read low; activity change, % at 57.5 µM; 360,000 tested, 4.7% active; AID 743279; in the data active means activity change below about -50%; inconclusive means mostly about -30% to -49%
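THP-1 cells pretreated 1 hr with compounds (up to 57.5 uM final), then stimulated with LPS (250 ng/mL final) plus ATP (1.25 mM final); secreted IL-1B measured by AlphaLISA after 16 hr, decreased signal indicating inhibition.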
HT1080NT lethal: kills 2HG-producing HT-1080-NT fibrosarcoma cells. HT-1080-NT fibrosarcoma viability, CellTiter-Glo ATP luminescence, 48 h. Potency, µM (top dose mostly 46.1 µM), most hits filed as cytotoxic. 360,000 tested, 1.6% active;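 further: NT is the 2HG producing partner of a matched IDH1 knockdown line; nearly all actives have a fitted effect of over 55% in size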
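Fibrosarcoma NT cells, 750 per well in 5% FBS RPMI, were exposed to compound for 48 hours. Viability: CellTiter-Glo luminescence.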
TDP1 cell noCPT: qHTS for Inhibitors of human tyrosyl-DNA phosphodiesterase 1 (TDP1): qHTS in cells in absence of CPT; DT40 Tdp1-/- hTDP1 cells, no CPT, ATP luminescence, 48 h; Potency, µM (highest dose often 46.2 µM), hits mostly inhibitors; 420,000 tested, 15% active; AID 686978, 2013; further: nearly all actives have a fitted effect of over 55% in size
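Growth of hTDP1-complemented DT40 Tdp1-knockout cells is measured by ATP luminescence after at least 48 hr compound exposure at 37 °C, with DMSO substituting for the 20 nM CPT used in the parallel screen.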
HT1080 IDH1KD tx: kills HT-1080 cells with IDH1 knockdown; HT-1080 IDH1 knockdown viability, ATP luminescence, 48 h; Potency, µM (top dose mostly 46.1 µM), actives largely listed as cytotoxic; 360,000 tested, 2% active; AID 686971
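HT-1080-IDH1KD cells (IDH1 knocked down), 750/well in RPMI with 5% FBS, treated with compound 48 h at 37 degrees C. Viability by CellTiter-Glo luminescence, normalised to DMSO and no-cell wells; concentration-response curves classed.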
DT40 TDP1 CPT: DT40-hTDP1 cell growth loss with CPT. chicken DT40 Tdp1-/-;hTDP1 cells + 20 nM CPT, ATP luminescence, 48 h. Potency, µM (top dose mostly 46.2 µM), usual class: inhibitors. 420,000 tested, 12% active; further: nearly all actives have a fitted effect of over 55% in size
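Chicken DT40 Tdp1-/- cells complemented with human TDP1, 400 cells/well, exposed to compounds plus 20 nM camptothecin for at least 48 h at 37 C; viability read as ATP content by CellTiter-Glo luminescence.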
Each line names hits and unclear results; the compound was inactive in the other large screens. Shown are actives, neighbours in structure and some others; about 19% of the full set was active somewhere. Unless noted, the call rests on the fitted dose curve; in most records, active means well fitted curve in the direction sought with a large enough effect; inconclusive means small, poorly fitted or top-dose-only effect, or another doubt; inactive means no such curve, though single readings can be large; an effect the other way counts as inactive or inconclusive.

CCOC(=O)Cc1[nH]nc2c1C(C1C=CCCC1)C(C#N)=C(N)O2 (stereo not given)	IL-1B inflam inh -90, HT1080NT lethal inconclusive, TDP1 cell noCPT 23µM, HT1080 IDH1KD tx 21µM, DT40 TDP1 CPT inconclusive
COc1cccc(-c2ccc3ncnc(N4CCNCC4)c3c2)c1	DT40 TDP1 CPT inconclusive (no result: IL-1B inflam inh, HT1080NT lethal, HT1080 IDH1KD tx)
Cn1c(=O)c2c(ncn2CC(=O)Nc2ccccc2Sc2ccccc2)n(C)c1=O	none
CN(C)CCN(C(=O)c1ccc2c(c1)OCCO2)c1nc2ccc(Cl)cc2s1	TDP1 cell noCPT inconclusive, HT1080 IDH1KD tx inconclusive, DT40 TDP1 CPT inconclusive
CSc1nc(N)c(NC(=O)c2ccc(Br)o2)c(=O)[nH]1	TDP1 cell noCPT inconclusive
CCCCn1c(N)c(N(CCOC)C(=O)c2cccc(S(=O)(=O)N(C)c3ccc(C)cc3)c2)c(=O)[nH]c1=O	none
COc1ccccc1NCC(O)Cn1c2ccccc2c2ccccc21 (stereo not given)	TDP1 cell noCPT inconclusive, HT1080 IDH1KD tx inconclusive, DT40 TDP1 CPT inconclusive
O=C1C2CC=CCC2C(=O)N1c1n[nH]c(Cc2ccccc2)n1 (stereo not given)	none
Cc1nc(N2CCN(C(=O)c3ccco3)CC2)c2c3c(sc2n1)CCCC3	HT1080NT lethal inconclusive, TDP1 cell noCPT 15µM, HT1080 IDH1KD tx inconclusive, DT40 TDP1 CPT inconclusive
COc1ccc(Br)c2c1-c1nc(NC(=O)c3ccccc3F)sc1C2	TDP1 cell noCPT 18µM, DT40 TDP1 CPT 21µM (no result: IL-1B inflam inh, HT1080NT lethal, HT1080 IDH1KD tx)
Cc1ccc(-c2nc(COC(=O)C3=NN(c4ccccc4)C(=O)CC3)cs2)cc1	none
CCOc1ccccc1NC(=O)c1ccc(S(=O)(=O)N(C)c2ccccc2)cc1	TDP1 cell noCPT inconclusive
Cc1ccc(Nc2nc(N)nc(CSC(=S)N3CCOCC3)n2)c(C)c1	IL-1B inflam inh inconclusive, TDP1 cell noCPT 26µM, DT40 TDP1 CPT inconclusive
O=C1Nc2ccc(Br)cc2/C1=C/C(=O)c1ccccc1	IL-1B inflam inh -103, HT1080NT lethal inconclusive, TDP1 cell noCPT 4.6µM, HT1080 IDH1KD tx inconclusive, DT40 TDP1 CPT 5.8µM
Cc1ccc(C2CN=NC23CCc2ccccc2C3=O)cc1 (stereo not given)	TDP1 cell noCPT 25.9µM, DT40 TDP1 CPT 25.9µM
CCc1nc2ccc(C(=O)NCC3CCCCC3)cn2c1N(C)Cc1nccs1	TDP1 cell noCPT 21µM, DT40 TDP1 CPT 16µM
O=C1C=CC(=Nc2ccc3c(c2)C(=O)c2ccccc2-3)O1	none
COCC(C)NC(=S)Nc1ccccc1[N+](=O)[O-] (stereo not given)	none
Cc1cccc(Cn2c(=O)n(CCC(=O)NCc3ccc4c(c3)OCO4)c(=O)c3sccc32)c1	none (no result: IL-1B inflam inh, HT1080NT lethal, HT1080 IDH1KD tx)
Fc1ccc(-n2cc(CNCCc3cccnc3)c(-c3ccccc3Cl)n2)cc1	IL-1B inflam inh -76, HT1080NT lethal 21µM, TDP1 cell noCPT 23µM, HT1080 IDH1KD tx inconclusive, DT40 TDP1 CPT 15µM
O=C(Nc1sc2c(c1C(=O)NCc1cccnc1)CCCC2)c1ccco1	IL-1B inflam inh -68
O=C(NC1CCCCC1)C(c1ccc2ncccc2c1)N(Cc1ccccc1)C(=O)c1cccs1 (stereo not given)	IL-1B inflam inh -69, HT1080NT lethal inconclusive, TDP1 cell noCPT 18µM, HT1080 IDH1KD tx inconclusive, DT40 TDP1 CPT inconclusive
Cc1ccc2nc(N(CCCN(C)C)C(=O)c3ccc(S(=O)(=O)N(C)C)cc3)sc2c1	none
CC1=CCC2C(=O)N(c3ccc4ccccc4n3)C(=O)C2C1 (stereo not given)	none
O=C(CCC1CCCC1)N[C@@H](Cc1ccc(O)cc1)C(=O)O	none
O=C1NC(CCO)C(=O)NC1CCO (stereo not given)	none
O=C(CCSc1ccccc1)N1CCN(C(=O)c2ccco2)CC1	none
O=C(Nc1ccc2c(c1)OCO2)c1cc(C2CCCN(C(=O)CCCc3ccccc3)C2)on1 (stereo not given)	HT1080NT lethal 16µM, TDP1 cell noCPT inconclusive, HT1080 IDH1KD tx inconclusive, DT40 TDP1 CPT 18µM
O=C(CC(c1ccccc1)c1ccccc1O)NCc1ccccc1Cl (stereo not given)	IL-1B inflam inh inconclusive, TDP1 cell noCPT 16µM, DT40 TDP1 CPT 23µM
O=C(O)c1cccc(Cn2c(Cl)c(/C=N/Nc3ccccc3)sc2=O)c1	HT1080NT lethal inconclusive, HT1080 IDH1KD tx 5.8µM, DT40 TDP1 CPT inconclusive
CC(C)Nc1cc(C(C)(C)C)nc2c(-c3ccccc3)cnn12	IL-1B inflam inh -70, HT1080NT lethal inconclusive, TDP1 cell noCPT inconclusive, HT1080 IDH1KD tx inconclusive
N#CNC(=Nc1ccccc1F)SCc1ccc(C(=O)O)cc1	none
CC(C)(C)CNc1cc(N2CCCC2)ccc1[N+](=O)[O-]	none
COc1ccccc1C(=O)Nc1ccc(C(=O)/C=C/c2cccs2)cc1	IL-1B inflam inh inconclusive, TDP1 cell noCPT 18µM, DT40 TDP1 CPT inconclusive
Cn1ncc(Cl)c1C(=O)N1CCN(S(=O)(=O)c2ccc(Cl)s2)CC1	none
OC1C2COC(O2)[C@H](O)C1O (stereo not given in full)	none (no result: IL-1B inflam inh, HT1080NT lethal, HT1080 IDH1KD tx)
CCc1cccc(C)c1NC(=O)CN(C)S(=O)(=O)c1ccc(-c2ccc(=O)[nH]n2)s1	none
O=C(Nc1ccc(Cl)c(Cl)c1)C1CC(=O)N(c2ccc(Br)cc2)C1 (stereo not given)	IL-1B inflam inh -59.7, HT1080NT lethal inconclusive, TDP1 cell noCPT inconclusive, DT40 TDP1 CPT inconclusive
OC(c1cccc(Cl)c1)c1ncc(-c2cccc(C(F)(F)F)c2)[nH]1 (stereo not given)	HT1080NT lethal inconclusive, TDP1 cell noCPT 23µM, HT1080 IDH1KD tx inconclusive, DT40 TDP1 CPT inconclusive
Cc1ccc(C)c(N2C(=O)C3C4C=CC(CC4)C3C2=O)c1 (stereo not given)	none
C=C(C)Cn1c2ccc(NC(=O)CCOCC)cc2c(=O)n1C	HT1080NT lethal inconclusive
O=C(CCN1CCN(c2ccccc2)CC1)Nc1cccc(Br)c1	TDP1 cell noCPT inconclusive
Cc1cc2ccccn2c1C(=O)c1ccc(F)cc1	TDP1 cell noCPT inconclusive
C=CCN1C(=O)C(CC(=O)Nc2ccc(OCCC)cc2)N(CCCN2CCN(Cc3ccccc3)CC2)C1=S (stereo not given)	IL-1B inflam inh -67, HT1080NT lethal 16µM, TDP1 cell noCPT 21µM, HT1080 IDH1KD tx 16µM, DT40 TDP1 CPT 23µM
COC(=O)[C@@H](Cc1c[nH]c2ccccc12)NC(=O)c1cc(=O)[nH]c2ccccc12	IL-1B inflam inh -98.9
Cc1ccccc1NC(=O)OCc1cccnc1Oc1ccc(Cl)cc1	IL-1B inflam inh -79, HT1080 IDH1KD tx inconclusive
COCCNCC(=O)Nc1ccc(C)c(S(=O)(=O)N2CCCCC2)c1	none
CC1(C)CC(NNCCC#N)=CC(=[N+]2CCCC2)C1	TDP1 cell noCPT inconclusive, DT40 TDP1 CPT inconclusive
